Laboratory results taken from PubChem BioAssay (NCATS).
“And” between values parts separate entries of the source, which are not always exact repeats. Equal values may be shown once. Records with an inconclusive call do not appear. Entries that show only a call come without a potency. A number with no mark means an inactive call. The source made the active and inactive calls. Calls come from the whole dose curve; as a rule, active = well fitted inhibition curve with a large enough effect; inconclusive = small, poorly fitted or top-dose-only effect; inactive = flat fitted curve, though single readings scatter.

Assays:
[1] = system: CRL-7250; assay: Cytotoxic Profiling of Annotated Libraries Using Quantitative High-Throughput Screening (AID 1296008); details: Five cell lines viability, CellTiter-Glo ATP luminescence, 48-72 h; max response: active compounds read low; note: potency is the fitted concentration of half-maximal effect
Outline: (§1)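 Compounds were pin-transferred onto cells and incubated 48 or 72 hr at 37 degree Celsius, 95% humidity. CellTiter-Glo was added, plates sat 10 min at room temperature, then ATP-coupled luminescence was imaged as the viability read-out.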

[2] = system: HEK293; assay: as above; details: Five cell lines viability, CellTiter-Glo ATP luminescence, 48-72 h; max response: active compounds read low
Outline: as §1

[3] = system: HaCat; assay: as above; details: Five cell lines viability, CellTiter-Glo ATP luminescence, 48-72 h; max response: active compounds read low
Outline: as §1

[4] = system: KB-3-1; assay: as above; details: Five cell lines viability, CellTiter-Glo ATP luminescence, 48-72 h; max response: active compounds read low
Outline: as §1

[5] = system: NIH3T3; assay: as above; details: Five cell lines viability, CellTiter-Glo ATP luminescence, 48-72 h; max response: active compounds read low
Outline: as §1

[6] = system: SC27B; assay: qHTS profiling for inhibitors of Plasmodium falciparum proliferation (AID 504749); details: P. falciparum in erythrocytes, SYBR Green DNA, 72 h; series mostly up to 28.7 µM
Outline: (§2)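 Fluorescence of SYBR Green-bound parasite DNA, read at 485/535 nm, served as the growth measure. Infected erythrocytes were cultured with compound 72 h; artemisinin (0.29 uM) and DMSO wells defined the normalization range.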

[7] = system: TAB109; assay: as above; details: P. falciparum in erythrocytes, SYBR Green DNA, 72 h; series mostly up to 28.7 µM
Outline: as §2

[8] = system: TAB113; assay: as above; details: P. falciparum in erythrocytes, SYBR Green DNA, 72 h; series mostly up to 28.7 µM
Outline: as §2

[9] = system: TAB165; assay: as above; details: P. falciparum in erythrocytes, SYBR Green DNA, 72 h; series mostly up to 28.7 µM
Outline: as §2

[10] = system: W2; assay: as above; details: P. falciparum in erythrocytes, SYBR Green DNA, 72 h; series mostly up to 28.7 µM
Outline: as §2
Note: nearly all actives have a fitted effect of over 60% in size.

For `NCCO`, the max response [1] was -2.34%, the max response [2] was 4.02% and the outcome [3] was “inactive”. It also gave a max response [4] of -25.6% and a max response [5] of -0.614%.

In the case of `CO[C@@]1(NC(=O)Cc2cccs2)C(=O)N2C(C(=O)O)=C(COC(N)=O)CS[C@@H]21`, the outcome [1] is reported as “inactive”, the outcome [2] is reported as “inactive” and the outcome [3] is reported as “inactive”. The max response [4] was -24.9% and -6.96% and the outcome [5] was “inactive”.

For `CCNC(=O)[C@H]1O[C@@H](n2cnc3c(N)nc(NCCc4ccc(CCC(=O)O)cc4)nc32)[C@H](O)[C@@H]1O`, the max response [1] was 3.23%, the outcome [2] was “inactive” and the max response [3] was 2.46%. It also gave a max response [4] of 2.49% and a max response [5] of -6.33%.

In the case of `CC1(C)S[C@@H]2[C@H](NC(=O)[C@H](NC(=O)N3CCN(S(C)(=O)=O)C3=O)c3ccccc3)C(=O)N2[C@H]1C(=O)O`, the Potency [6] is reported as “inactive”, the Potency [7] is reported as “inactive” and the Potency [8] is reported as “inactive”. The Potency [9] was “inactive”, the Potency [10] was “inactive” and the max response [1] was 4.22%. The max response [2] was -0.837%, the outcome [3] was “inactive” and the max response [4] was 1.37%. For the same molecule, the outcome [4] was “inactive” and the outcome [5] was “inactive”.

`CC(C(=O)O)c1ccc2c(c1)[nH]c1ccc(Cl)cc12` (stereo not drawn) was tested, and the Potency [6] was “inactive”, the Potency [7] was “inactive” and the Potency [8] was “inactive”. For the same molecule, the Potency [9] was “inactive”, the Potency [10] was “inactive” and the max response [1] was 2.04%. For the same molecule, the outcome [1] was “inactive”, the max response [2] was -1.79% and the outcome [2] was “inactive”. For the same molecule, the max response [3] was 1.94%, the outcome [3] was “inactive” and the max response [4] was 2.49% and 1.67%. The max response [5] was 1.25% and 0.838%.

For `CN(C)CCn1nnnc1SCC1=C(C(=O)O)N2C(=O)[C@@H](NC(=O)Cc3csc(N)n3)[C@H]2SC1`, the max response [1] was -7.23%, the max response [2] was -4.49% and the outcome [3] was “inactive”. For the same molecule, the max response [4] was -1.99% and the outcome [5] was “inactive”.

In the case of `CC1(C)[C@@H](O)CC[C@]2(C)[C@H]3C(=O)C=C4[C@@H]5C[C@@](C)(C(=O)O)CC[C@]5(C)CC[C@@]4(C)[C@]3(C)CC[C@@H]12`, the Potency [6] is reported as “inactive”, the Potency [7] is reported as “inactive” and the Potency [8] is reported as “inactive”. For the same molecule, the Potency [9] was “inactive”, the Potency [10] was “inactive” and the max response [1] was 1.85%. The outcome [2] was “inactive”, the max response [3] was -15.3% and the max response [4] was 9.23% and -7.89%. For the same molecule, the outcome [4] was “inactive” and the max response [5] was -0.299%.

For `O=C(CS)Nc1ccccc1`, the max response [1] was -21.9%, the max response [2] was -28.6% and the outcome [3] was “inactive”. For the same molecule, the max response [4] was -19% and the max response [5] was 0.87%.

For `CC(C)OC(=O)c1cc(C(=O)OC(C)C)cc([N+](=O)[O-])c1`, the outcome [1] was “inactive”, the max response [2] was 4.1% and the outcome [3] was “inactive”. The max response [4] was 2.68% and the max response [5] was -2.82%.

In the case of `CC(C(=O)O)c1ccc(C(=O)c2ccccc2)s1` (stereo not drawn), the outcome [1] is reported as “inactive”, the max response [2] is reported as 0.794% and the outcome [3] is reported as “inactive”.

`N=C(N)N` was tested, and the max response [1] was -5.46%, the outcome [2] was “inactive” and the outcome [3] was “inactive”. The max response [4] was -12.6% and the outcome [5] was “inactive”.

For `O=C(Nc1ccc2[nH]ncc2c1)C1CCC1`, the outcome [1] was “inactive”, the max response [2] was 0.86% and the max response [3] was -2.65%. It also gave a max response [4] of -1.12% and a max response [5] of 4.63%.

With `Nc1ccc(O)c([N+](=O)[O-])c1` the max response [1] was 4.51%, the max response [2] was -8.71% and the outcome [3] was “inactive”.

With `Cc1ccc(O)c(-n2nc3ccccc3n2)c1` the Potency [6] was “inactive”, the Potency [7] was “inactive” and the Potency [8] was “inactive”. The Potency [9] was “inactive”, the Potency [10] was “inactive” and the max response [1] was -18.8%. The max response [2] was -9.47%, the max response [3] was -23.9% and the max response [4] was -10.3%. It also gave a max response [5] of 0.367%.

`CC(=O)SCC(CC(=O)c1ccc(C)cc1)C(=O)O` (stereo not drawn) was tested, and the max response [1] was 2.17%, the outcome [2] was “inactive” and the max response [3] was -9.14%. For the same molecule, the outcome [4] was “inactive” and the max response [5] was -1.54%.

For `O=C(O)[C@H](CC(=O)N1C[C@H]2CCCC[C@H]2C1)Cc1ccccc1`, the Potency [6] was “inactive”, the Potency [7] was “inactive” and the Potency [8] was “inactive”. The Potency [9] was “inactive”, the Potency [10] was “inactive” and the max response [1] was -6.27%. For the same molecule, the max response [2] was -22.3%, the max response [3] was -9.54% and the max response [4] was -7.55% and -0.116%. For the same molecule, the max response [5] was 3.24%.

For `COC(=O)Nc1nc2ccc(C(=O)C3CC3)cc2[nH]1`, the Potency [1] was 2990 nM (active), the Potency [2] was 750 nM (active) and the outcome [3] was “inactive”.

`Nc1ccc([N+](=O)[O-])cc1O` gave a max response [1] of -25%, a max response [2] of -27.4% and a max response [3] of 4.66%. It also gave a max response [4] of 10.6%.

With `Cc1ccc(C(=O)c2ccc(CC(=O)O)n2C)cc1` the Potency [6] was “inactive”, the Potency [7] was “inactive” and the Potency [8] was “inactive”. For the same molecule, the Potency [9] was “inactive”, the Potency [10] was “inactive” and the max response [1] was -1.54%. The max response [2] was -2.23%, the max response [3] was 2.78% and the max response [4] was -6.96%. The max response [5] was 0.61%.

With `O=C(Nc1ccc(C(=O)O)c(O)c1)c1ccccc1` the Potency [6] was “inactive”, the Potency [7] was “inactive” and the Potency [8] was “inactive”. For the same molecule, the Potency [9] was “inactive”, the Potency [10] was “inactive” and the outcome [1] was “inactive”. For the same molecule, the outcome [2] was “inactive”, the outcome [3] was “inactive” and the max response [4] was -1.99%. For the same molecule, the max response [5] was -1.76%.

For `CCOC(=O)c1ccccc1O`, the Potency [6] was “inactive”, the Potency [7] was “inactive” and the Potency [8] was “inactive”. The Potency [9] was “inactive”, the Potency [10] was “inactive” and the max response [1] was 3.39%. The outcome [2] was “inactive”, the max response [3] was -10.3% and the max response [4] was -11.3% and -16.2%. The max response [5] was -7.47%.
